Laboratory results: PubChem BioAssay AID686954 (Sanford-Burnham Center for Chemical Genomics, 2013)
The campaign covered roughly 30,000 compounds. About 240 (0.8%) were called active. This excerpt belongs to a sample that is enriched for actives. Unmarked numbers belong to inactive results.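 How the source made its calls: active means at 10 µM dose, at least 30% inhibition, measured as corrected fluorescence normalized to stimulator and neutral control wells; inactive means the rest.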

These molecules were tested against Protein artemis (Homo sapiens) (UniProt Q96SD1) (assay: blockers of Artemis DNA hairpin overhang cleavage – biochemical, fluorescence intensity, FAM/BHQ-1 hairpin substrate, primary screen (AID 686954)). Conditions: recombinant Artemis, quenched FAM hairpin cleavage fluorescence; at 10 µM; hits give high values.
Protein artemis (Homo sapiens), sequence (Q96SD1 whole entry, looked up): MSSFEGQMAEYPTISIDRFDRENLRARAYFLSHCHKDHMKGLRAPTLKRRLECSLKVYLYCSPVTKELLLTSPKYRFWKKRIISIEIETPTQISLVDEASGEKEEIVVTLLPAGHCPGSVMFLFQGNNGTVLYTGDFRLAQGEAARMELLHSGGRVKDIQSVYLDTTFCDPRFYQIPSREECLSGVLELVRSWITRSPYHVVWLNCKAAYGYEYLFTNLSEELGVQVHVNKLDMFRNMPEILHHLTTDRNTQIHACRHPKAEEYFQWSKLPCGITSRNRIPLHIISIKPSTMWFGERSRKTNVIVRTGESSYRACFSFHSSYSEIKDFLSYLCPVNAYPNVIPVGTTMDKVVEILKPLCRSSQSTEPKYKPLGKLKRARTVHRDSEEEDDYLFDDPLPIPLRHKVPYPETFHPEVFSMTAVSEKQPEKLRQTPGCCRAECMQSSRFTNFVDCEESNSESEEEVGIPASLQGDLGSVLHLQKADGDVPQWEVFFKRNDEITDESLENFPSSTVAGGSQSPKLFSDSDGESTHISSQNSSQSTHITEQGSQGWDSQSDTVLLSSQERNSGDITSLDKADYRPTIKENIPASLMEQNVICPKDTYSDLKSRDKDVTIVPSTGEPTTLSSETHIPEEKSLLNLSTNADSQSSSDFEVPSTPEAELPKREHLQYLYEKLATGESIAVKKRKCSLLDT

| Structure (SMILES) | inhibition |
| --- | --- |
| CCN1CCN(C(=O)/C=C\C(=O)O)CC1 | 0.01% |
| CC1(C)Cc2ccccc2-c2nnc(-c3cccc(O)c3)n21 | -6.85% |
| COc1ccc(-c2cc(C(=O)n3cnc4ccccc43)c3ccccc3n2)cc1 | 0.93% |
| Cc1sc(NC(=O)C2C3CCC(O3)C2C(=O)O)c(C(=O)OC(C)C)c1-c1ccc(Cl)cc1 (stereo not drawn) | 34% (active) |
| O=C1Nc2ccc(Br)cc2/C1=N/N=C/C1=C(N2CCOCC2)C(=C\c2ccccc2)/CC1 | 30.1% (active) |
| Cc1ccc(-n2c(C)cc(/C=N/Nc3ccc([N+](=O)[O-])cn3)c2C)c(C)c1 | 14.4% |
| O=C(Cn1cncn1)N/N=C/c1c2ccccc2cc2ccccc12 | -6.23% |
| COC(=O)/C=C/C(=O)NCc1ccco1 | 25.1% |
| Cc1ccc(OCC(=O)N/N=C/c2ccncc2)cc1 | -5.31% |
| O=C(Oc1cccnc1)c1cc2ccccc2oc1=O | 4.63% |
| CC(=O)N/C(=C/c1ccc(Cl)cc1)C(=O)NCCc1c[nH]c2ccccc12 | -1.86% |
| S=C(NCCC1=CCCCC1)Nc1ccccc1 | 3.85% |
| COc1cccc(CNc2nc3nc4c(c(=O)n3[nH]2)CCC4)c1 | -6.09% |
| COc1cc(CNCc2cccs2)cc(Br)c1OC | -2.14% |
| CCOC(=O)N1CCN(C(=O)CN(C2CCCCC2)S(C)(=O)=O)CC1 | -1.82% |
| C=CCn1c(N)cc(=O)nc1SCC(=O)Nc1cccc2ccccc12 | -2.38% |
| CCC(=O)NC(Nc1nc2ccc(C)cc2s1)(C(=O)OC)C(F)(F)F (stereo not drawn) | -8.44% |
| COc1ccc(-c2nc3ccccc3n2CCC(C)C)cc1OC | 7.4% |
| CN1CCN(Cc2c(O)ccc3c2oc(=O)c2ccccc23)CC1 | -4.24% |
| O=C(N/N=C/c1ccc(O)c(O)c1)C1c2ccccc2Oc2ccccc21 | 30.2% (active) |
| Cc1ccc(C2NC(=S)NC3=C2N2CCC3CC2)cc1 (stereo not drawn) | -3.09% |
| COc1ccc(/C(O)=C2/C(=O)C(=O)N(CC3CCCO3)C2c2ccc(OC)c(OC)c2)cc1 (stereo not drawn) | -5.65% |

| Structure (SMILES) | inhibition |
| --- | --- |
| Cc1c(Cl)c([N+](=O)[O-])nn1Cc1ccc(C(=O)N/N=C\c2cc(Cl)ccc2O)o1 | 31% (active) |
| Cc1cccc(N2CCN(C(c3ccccc3)c3nnnn3CC3CCCO3)CC2)c1C (stereo not drawn) | 1.54% |
| COCCCNCC(=O)Nc1sc(C)c(C)c1C(=O)OC | 8.99% |
| c1ccc(Nc2nc(-c3ccncc3)cs2)nc1 | -4.36% |
| CCCCNC(=O)CSc1nc2ccc(NC(=O)CSc3nnc(COc4ccccc4C)n3C)cc2s1 | 1.88% |
| CSc1ccc(C#N)cc1NC(=O)c1cccc(Cl)c1 | -11% |
| O=C(CSc1nnc(-c2ccco2)n1-c1ccccc1)NCCc1ccccc1 | 5.03% |
| CCCC(C(=O)NCc1ccco1)N(C(=O)CNS(=O)(=O)c1ccccc1)C1CCCC1 (stereo not drawn) | 9.71% |
| N=c1c2c3c(sc2nc2n1CCCCC2)CCCC3 | -6.19% |
| CCOC(=O)C1CCc2nc3ccccc3c(=O)n21 (stereo not drawn) | -9.86% |
| N#C/C(=C(/O)COc1cccc2ccccc12)c1nc2ccccc2[nH]1 | -3.72% |
| Cc1cccc(C(=O)N2CCCN(C(=O)c3cccc(C)c3)CC2)c1 | 4.29% |
| Cc1nn(Cc2ccccc2Cl)c(C)c1NC(=O)Cn1nc([N+](=O)[O-])c(Cl)c1C | 1.31% |
| CCOc1ccc(-c2c(C)n([O-])c3c([n+]2=O)CCCC3)cc1 | -6.29% |
| O=C(COc1ccc2oc3c(c2c1)CCCC3)Nc1ccccn1 | -4.41% |
| NC(=O)COc1ccc(/C=N/NC(=O)C2CCCN2S(=O)(=O)c2ccc(Cl)cc2)cc1 (stereo not drawn) | 0.47% |
| COc1ccc(-c2noc(-c3ccc(C)cc3)n2)cc1 | 0.23% |
| Clc1cccc(-c2nc3nc4ccccc4nc3n2Cc2ccco2)c1 | 27% |
| CCSc1nnc(NC(=O)Cc2ccccc2OC)s1 | 2.36% |
| CC(=O)c1ccc(Cc2ncc(C(F)(F)F)cc2Cl)s1 | -6.84% |
| O=C1OC(c2ccc(Cl)cc2)=N/C1=C\c1cccnc1 | -6.03% |
| COCCCn1c(SCC(=O)Nc2ccccc2)nnc1-c1ccncc1 | -5.35% |

| Structure (SMILES) | inhibition |
| --- | --- |
| Cc1ccc(Cn2c(C)nc3c(c2=O)c2nc4ccccc4nc2n3Cc2ccco2)cc1 | 40.3% (active) |
| O=C(/C=C/c1cc2c(cc1Br)OCO2)NCc1ccc(Cl)cc1 | -4.49% |
| CC(C)NC(=O)C(=O)NCCCOC(C)C | -3.28% |
| COc1ccc(-n2nnnc2SCc2nc(N)nc(N3CCOCC3)n2)cc1 | -0.42% |
| C=CCNc1cnn(-c2ccc(C)cc2)c(=O)c1Cl | 3.95% |
| Cc1ccc2nc(SC(C)C(=O)NCc3ccco3)[nH]c2c1 (stereo not drawn) | 4.88% |
| Cc1ccc(NC(=S)NC2CCCC2)cc1 | 1.01% |
| CCC(=O)NNc1cc(=O)c2c(=O)n(C)c(=O)n(C)c2[nH]1 | 0.17% |
| NC(=O)C1CCN(C(=O)c2ccc(C(F)(F)F)cc2)CC1 | -5.95% |
| CC(C)(O)C(=O)NN(C(=O)c1ccccc1)c1cccc(Br)c1 | -17.1% |
| CCC(C)NC(=O)c1ccccc1NC(=O)c1ccccc1N(C)S(C)(=O)=O (stereo not drawn) | -0.77% |
| CC1CCN(CC(=O)c2c[nH]c3ccccc23)CC1 | -3.18% |
| Cc1cccc(N2CCN(C(c3ccc(N(C)C)cc3)c3nnnn3C(C)(C)C)CC2)c1C (stereo not drawn) | 4.46% |
| COc1cccc(-c2cc(C(=O)N/N=C/c3ccc(OC)c(COC(C)=O)c3)c3ccccc3n2)c1 | 9.16% |
| CN1/C(=c2/s/c(=C3/C(=O)N(c4ccccc4)NC3=Nc3ccccc3)n(C)c2=O)C(C)(C)c2ccccc21 | 15.8% |
| COc1ccc(C(=O)Nc2ccccc2C(=O)N/N=C/c2ccc(O)c(OC)c2)cc1 | 3.38% |
| COc1ccc(-c2nn(-c3ccccc3)cc2C(=O)Nc2nc(CC(C)=O)ns2)cc1 | 45.9% (active) |
| CC(C)NC(=O)CSc1ccccc1C(=O)NCc1ccc2c(c1)OCO2 | -4.49% |
| CC(=O)c1sc(NC(=O)c2cccc3ccccc23)nc1C | 5.24% |
| Cc1ccc(/C=N\n2c(-c3ccccc3)n[nH]c2=S)s1 | 4.19% |
| CCC1(CC)NC(=O)N(CC(=O)OCC(=O)Nc2ccc(C(F)(F)F)cc2)C1=O | 8.68% |
| COc1ccccc1NC(=O)CSc1nnc(C)n1CC1CCCO1 (stereo not drawn) | 2.59% |

| Structure (SMILES) | inhibition |
| --- | --- |
| COCCn1c(C)cc(C(=O)CSc2ncnc3sc4c(c23)CCC4)c1C | -1.83% |
| CCCCOC(=O)Nc1sc2nc(C)cc(C)c2c1-n1cccc1 | 6.76% |
| COc1ccc(/C=C2/S/C(=N/N=C3\CC4CCC3(C)C4(C)C)NC2=O)cc1 (stereo not drawn) | 7.63% |
| CCOC(=O)c1nc(Nc2ccc(C(=O)OC)cc2)c2ccccc2n1 | -0.44% |
| CCN(CC)c1nc(-c2ccccc2)cc(C(F)(F)F)c1C#N | -3.86% |
| COc1ccc(C2C(C(C)=O)=C(O)C(=O)N2c2nccs2)cc1 (stereo not drawn) | -6.55% |
| NC(=O)c1ccccc1NC(=O)c1ccccc1F | 3.21% |
| CCCC(C)n1[nH]c(=O)c2c(C)cc(C)nc21 (stereo not drawn) | 0.53% |
| O=C(NN1C(=O)C2C3C=CC(C4CC34)C2C1=O)c1ccc(Cl)cc1 (stereo not drawn) | -4.12% |
| Cc1ccc2[nH]c3c(=O)n(Cc4ccccn4)cnc3c2c1 | 3.97% |
| CCCCOC(=O)Cn1c(=O)n(CC(=O)OCCCC)c2cc(C)ccc21 | 6.83% |
| CCOc1c(Cl)cc(/C=N/O)cc1OC | -3.96% |
| COC(=O)c1sccc1-n1cccc1C(=O)C(=O)N1CCCCC1 | -4.39% |
| Cc1cccc(CSc2nnc(NC(=O)CSc3nnc(C)s3)s2)c1 | 4.19% |
| Cc1cc(-c2ccccc2)n2nc(C)c(-c3ccccc3)c2n1 | -3.76% |
| O=C(/C=C/Nc1ccccc1OC(F)(F)F)C(F)(F)F | -11.1% |
| Cc1ccc(OCCCC(=O)N2CCOCC2)c(C)c1 | -3.31% |
| Cc1ccc(/C=N/NC(=O)C(NC(=O)c2ccccc2)c2n[nH]c(=O)c3ccccc23)cc1 (stereo not drawn) | 10.5% |
| CCOC(=O)C(=CNc1cccc(C)n1)C(=O)OCC | -3.58% |
| COc1ccc(-c2n[nH]c(C)c2-c2ccc(OC)c(OC)c2)c(O)c1 | -3.87% |
| CCOC(=O)C1=C(CNC2CCCCC2)NC(=O)NC1c1cc(C)ccc1C (stereo not drawn) | -5.92% |
| CCOC(=O)c1cnc(-c2ccccc2)nc1Oc1ccc(C)cc1 | 7.75% |
